Data published in PubChem BioAssay AID651730 (NMMLSC, 2012).
Activity calls are given as the source filed them. How the calls were made is not given here.

Assay: V-ATPase regulators in yeast, S. cerevisiae, pHLuorin, powder sets 2-3, dose response (AID 651730)
Details: S. cerevisiae vacuolar pH, pHluorin fluorescence; series mostly up to 100 µM; response, percent: at the top concentration

response, percent, inactive:
O=C(Nc1ccccc1N1CCOCC1)c1ccc(C(F)(F)F)o1 -3.16%
CN(C)Cc1cccc(C(=O)N2CCN(c3nc4ccc(F)cc4s3)CC2)c1 -4.07%
NS(=O)(=O)c1ccc(C(=O)N2CCN(c3nc4ccc(F)cc4s3)CC2)o1 0.11%
O=C(c1ccc(C(F)(F)F)o1)N1CCN(c2nc3ccc(F)cc3s2)CC1 -1.21%
O=C(Nc1ccccc1N1CCOCC1)c1ccc(-c2ccccc2)o1 0.32%
CN(C)S(=O)(=O)c1cccc(C(=O)Nc2ccccc2N2CCOCC2)c1 -1.05%
CS(=O)(=O)c1ccc(C(=O)N2CCN(c3nc4ccc(F)cc4s3)CC2)o1 -1.13%
CC(C)(C)c1ccc(C(=O)Nc2ccccc2N2CCOCC2)o1 -1.99%
O=C(Nc1ccccc1N1CCOCC1)c1cccc(Br)n1 2.41%
N#Cc1cccc(C(=O)N2CCN(c3nc4ccc(F)cc4s3)CC2)c1 0.65%
CN(C)Cc1ccc(C(=O)N2CCN(c3nc4ccc(F)cc4s3)CC2)o1 -1.38%
Cc1ccnc(C(=O)Nc2ccccc2N2CCOCC2)c1 0.06%
O=C(c1ccc(-c2ccccc2)o1)N1CCN(c2nc3ccc(F)cc3s2)CC1 -0.43%
O=C(Nc1ccccc1N1CCOCC1)c1cccc(C(F)(F)F)n1 -3.19%
Cc1ccc(C(=O)Nc2ccccc2N2CCOCC2)o1 7.72%
COCc1cccc(C(=O)N2CCN(c3nc4ccc(F)cc4s3)CC2)c1 0.01%
O=C(Nc1ccccc1N1CCOCC1)c1cc(C(F)(F)F)ccn1 -0.77%
CN(C)Cc1cccc(C(=O)Nc2ccccc2N2CCOCC2)c1 -2.4%
